Bioassay records: PubChem, several laboratories
Only some compounds are listed: those with a hit (about 3.5% of all), similar ones and a draw of the others.
FAK inh – FAK kinase inhibitors, primary screen, biochemical. Focal adhesion kinase 1 (Homo sapiens), Q05397. biochemical FAK kinase activity assay. inhibition, %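 (tested at 7 µM)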. 97,000 compounds, 0.84% hits. AID 727, 2007; in the data active = inhibition above about 19%
ERa coact pot – enhancers of ERα–SRC-1 coactivator binding, primary screen, biochemical, TR-FRET, ERα LBD, low estradiol; TR-FRET ERalpha-LBD/SRC-Cy5 coactivator binding, 2 h; 100 = basal binding, no effect; coactivator binding (% of control), % at 25.6 µM; AID 639, 2007; 86,000 compounds, 1.3% hits; in the data active = activity above about 200%;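 note: binding measured in presence of low estradiol as agonist stimulus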
Target sequence (P03372 whole entry, looked up, the tested form may be a part): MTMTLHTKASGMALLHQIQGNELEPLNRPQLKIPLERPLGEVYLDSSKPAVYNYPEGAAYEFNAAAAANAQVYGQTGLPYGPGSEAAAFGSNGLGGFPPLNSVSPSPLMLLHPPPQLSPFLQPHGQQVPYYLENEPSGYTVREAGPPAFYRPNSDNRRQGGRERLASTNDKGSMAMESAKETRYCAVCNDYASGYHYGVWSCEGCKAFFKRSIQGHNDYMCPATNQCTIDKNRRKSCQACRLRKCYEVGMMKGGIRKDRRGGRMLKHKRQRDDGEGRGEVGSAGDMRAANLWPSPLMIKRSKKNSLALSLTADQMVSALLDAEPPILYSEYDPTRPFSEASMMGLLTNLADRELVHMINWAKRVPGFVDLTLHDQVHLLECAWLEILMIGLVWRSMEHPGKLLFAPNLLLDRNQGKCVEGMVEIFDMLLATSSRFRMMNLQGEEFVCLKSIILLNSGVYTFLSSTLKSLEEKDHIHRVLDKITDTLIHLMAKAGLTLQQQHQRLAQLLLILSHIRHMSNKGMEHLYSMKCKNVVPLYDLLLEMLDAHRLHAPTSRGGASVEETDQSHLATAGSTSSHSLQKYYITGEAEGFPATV
ERa SRC1 inh – ERα–SRC-1 coactivator interaction inhibitors, primary screen, biochemical, TR-FRET, ERα LBD, estradiol-bound; inhibition, % at 25.6 µM; AID 629, 2007; Estrogen receptor (Homo sapiens), P03372; 86,000 compounds, 1.7% hits; TR-FRET ER-alpha LBD / SRC-1 peptide; in the data active = inhibition above about 50%
ERb SRC1 inh – inhibitors of ERβ-SRC1 coactivator interaction, primary screen, biochemical, TR-FRET, ERβ LBD, SRC-1 peptide; inhibition, % at 25.6 µM; Estrogen receptor beta (Homo sapiens), Q92731; 86,000 compounds, 1.3% hits; TR-FRET ER-beta LBD / SRC1-Cy5 peptide binding; receptor agonist-loaded with 1 µM estradiol; AID 633, 2007;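 active = compounds whose percent inhibition of the receptor-coactivator binding signal exceeds about 50% in the single-dose screen, limit read from the data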
CD11b adhes enh – enhancers of CD11b/CD18 adhesion to fibrinogen, primary screen, K562 cells, luminescence; ATPlite luminescence; activation, % at 10 µM; 93,000 compounds, 0.07% hits; AID 1499, 2009;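 active = 10 µM primary screen giving 50% or more activity, confirmed by 40% or more on retest at that dose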
Mac1 fbg inh – inhibitors of CD11b/CD18 adhesion to fibrinogen, primary screen, K562 cells, luminescence; Integrin beta-2 (Homo sapiens) + Integrin alpha-M (Homo sapiens), P05107+P11215; ATPlite luminescence; Mn2+ added to activate the integrin; inhibition, % at 10 µM; 93,000 compounds, 0.54% hits; AID 1497, 2009;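 active = primary inhibition of 50% or more at 10 µM, then 40% or more on retest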
Of the large screens only hits and unclear results are named; the others gave an inactive call; [ ] = remark or other dose.

Cc1cc(C)c(Cn2c(=O)n(CCCC(=O)NCc3ccco3)c(=O)c3sccc32)c(C)c1	ERa SRC1 inh 52.8[fluorescence artefact?]
COc1ccc(Cc2nnc(SCC(=O)c3ccc(OC)cc3)o2)cc1	none
Cc1c([C@H]2[C@@H](CC#N)C2(C)C)c2ccccc2n1C	ERa SRC1 inh 63.1[fluorescence artefact?], ERb SRC1 inh 68.6
Nc1c(S(=O)(=O)c2cccs2)c2nc3ccccc3nc2n1Cc1ccccc1	ERa coact pot 206
COc1ccc(C2=Nc3nc(-c4ccccc4)cn3C(c3ccc(OC)cc3)C2)cc1 (stereo not given)	none (no result: FAK inh, ERa coact pot, ERa SRC1 inh, ERb SRC1 inh)
NC(=O)/C(=N\OC(=O)c1ccco1)c1nc(-c2ccc(Br)cc2)cs1	ERa SRC1 inh 66.2[fluorescence artefact?]
COc1ccc(OC)c(C(=O)CSc2nnc(-c3ccc(OC)c(OC)c3)o2)c1	ERa coact pot 329
CCOc1ccc2nc(Nc3nc4c(c(=O)[nH]3)CCC4)nc(C)c2c1	ERa SRC1 inh 52[fluorescence artefact?] (no result: FAK inh, CD11b adhes enh, Mac1 fbg inh)
Cc1ccc(-n2c(Cn3nc(C(F)(F)F)cc3C)n[nH]c2=S)cc1	none (no result: ERa coact pot, ERa SRC1 inh, ERb SRC1 inh)
COc1ccc(-c2nsc(SCC(=O)Nc3cc(C)on3)n2)cc1	ERa coact pot 241.1[fluorescence artefact?]
COc1ccc(NC(=O)C(c2ccc(C)cc2)N(C)C(=O)c2cnccn2)cc1 (stereo not given)	none (no result: FAK inh)
O=C(COC(=O)C1CC1)NCc1ccccc1Cl	none (no result: ERa coact pot, ERa SRC1 inh, ERb SRC1 inh)
COc1ccc(CN2C(=O)c3cccnc3C2O)cc1 (stereo not given)	ERa coact pot 394[fluorescence artefact?]
COc1ccc(Cl)cc1NC(=O)c1ocnc1C	ERa SRC1 inh 52, ERb SRC1 inh 62
CCc1cccc(NC(=O)Cn2c(=O)oc3cc(S(=O)(=O)N4CCOCC4)ccc32)c1	none
Clc1ccc(COc2ccccn2)cc1Cl	none (no result: CD11b adhes enh, Mac1 fbg inh)
CC1Cc2ccccc2N1C(=O)COC(=O)Cn1nnc(-c2ccccc2)n1 (stereo not given)	none
COc1cccc2cc(-c3nc(-c4cccs4)cs3)c(=O)oc12	ERa SRC1 inh 50[fluorescence artefact?]
O=C1CC(c2ccco2)=Nc2ccccc2N1	none (no result: CD11b adhes enh, Mac1 fbg inh)
O=C(CSc1nc2ccccc2n1CC(=O)N1CCCC1)Nc1ccc2c(c1)OCO2	none (no result: FAK inh)
Cc1cc(-c2nc3cccnc3s2)ccc1NS(=O)(=O)c1ccc2c(c1)OCCO2	ERa coact pot 204.1[fluorescence artefact?]
O=C(Nc1ccc2nsnc2c1)NC1CCCCC1	none (no result: ERa coact pot, ERa SRC1 inh, ERb SRC1 inh)
CCOC(=O)c1c(C)nc(C)c(C(=O)OCC)c1-c1ccccc1	none (no result: ERa coact pot, ERa SRC1 inh, ERb SRC1 inh, CD11b adhes enh, Mac1 fbg inh)
Cc1nc(SCC(=O)Nc2ccccc2)c2oc3ccccc3c2n1	ERa coact pot 552[fluorescence artefact?], ERa SRC1 inh 55[fluorescence artefact?], ERb SRC1 inh 53[fluorescence artefact?]
Cc1[nH]n(-c2cccc3ccccc23)c(=O)c1/C=N/c1sc2c(c1C#N)CCC2	Mac1 fbg inh 100 (no result: ERa coact pot, ERa SRC1 inh, ERb SRC1 inh)
Cc1ccc(S(=O)(=O)N2CCN(c3nc(C)nc4sc(C)c(C)c34)CC2)cc1	none
Cc1nc(SCC(=O)NCCc2ccccc2)c2oc3ccccc3c2n1	ERa coact pot 264[fluorescence artefact?] (no result: CD11b adhes enh, Mac1 fbg inh)
Cc1cc(C)cc(OCc2nnc(SCC(=O)c3ccc(Br)cc3)o2)c1	ERa coact pot 202
Cc1c(F)cccc1NS(=O)(=O)c1ccccc1C#N	none
CC(C)N(CCO)C(=O)C(c1ccccc1)c1ccccc1	none
Cc1cccc(NC(=O)CCC(=O)NCCO)c1	none (no result: CD11b adhes enh, Mac1 fbg inh)
CCOc1cc(C(=S)N2CCOCC2)ccc1OS(=O)(=O)c1ccc(NC(C)=O)cc1	Mac1 fbg inh 88.1 (no result: ERa coact pot, ERa SRC1 inh, ERb SRC1 inh)
O=C(CSc1nnc(-c2ccco2)n1Cc1ccccc1)NC(=O)NCc1ccccc1	none
O=C(CSc1nnc2c(n1)[nH]c1ccccc12)Nc1ccc2c(c1)OCO2	none (no result: ERa coact pot, ERa SRC1 inh, ERb SRC1 inh)
Cc1cccc(S(=O)(=O)c2c(N)n(Cc3ccco3)c3nc4ccccc4nc23)c1	ERb SRC1 inh 61
COC(=O)c1cc(NC(=O)c2ccc(Cn3cc(Cl)cn3)o2)cc(C(=O)OC)c1	ERa SRC1 inh 58[fluorescence artefact?]
CC(C)(C)OC(=O)N1CCC(c2cc(=O)n3[nH]c(-c4ccc(Cl)cc4)cc3n2)CC1	ERa coact pot 251[fluorescence artefact?]
Cc1nnc(Sc2c(N)n(C)c(=O)n(C)c2=O)s1	none
CCOc1ccccc1NC(=O)CSc1ncnc2c1oc1ccccc12	ERa coact pot 274[fluorescence artefact?]
CCc1nc(SCC(=O)N2CCc3ccccc32)c2oc3ccccc3c2n1	none (no result: FAK inh, CD11b adhes enh, Mac1 fbg inh)
Cc1[nH]c2c(Br)cccc2c1[C@H]1[C@@H](CC#N)C1(C)C	none
CCC(c1nnnn1CCC(C)C)N1CCC(C(N)=O)CC1 (stereo not given)	none
COC(=O)c1cc2ccsc2n1CC(=O)Nc1ccc(N(C)C)cc1	ERa SRC1 inh 54.9
CSCCC1NC(=O)N(CC(=O)Nc2cccc3ccccc23)C1=O (stereo not given)	none (no result: ERa coact pot, ERa SRC1 inh, ERb SRC1 inh)
Cc1ccc(-n2c(=O)c3sccc3n(CC(=O)NCc3ccco3)c2=O)cc1	none
Cc1ccc2[nH]c3c(N4CCN(Cc5ccccc5)CC4)ncnc3c2c1	none
CSc1nc(-c2ccccc2)nc2[nH]ccc(=O)c12	FAK inh 22.1, ERa coact pot 317.0, ERa SRC1 inh 51.6[fluorescence artefact?] (no result: CD11b adhes enh, Mac1 fbg inh)
COC(=O)c1ccc(/C(O)=C(\C#N)c2nc3ccccc3s2)cc1	Mac1 fbg inh 103
Cc1[nH]c2ccc(-c3nnc(SCC(=O)c4ccc(F)cc4)o3)cc2c1C	ERa SRC1 inh 65[fluorescence artefact?], ERb SRC1 inh 55[fluorescence artefact?]
CCc1nnc(NC(=O)CSc2ncnc3c2oc2ccccc23)s1	ERa coact pot 238[fluorescence artefact?]
Cc1cc(C)n(-c2ccc(C(=O)OCC(=O)Nc3ccc(Cl)cc3[N+](=O)[O-])cc2)n1	none (no result: FAK inh, ERa coact pot, ERa SRC1 inh, ERb SRC1 inh)
Cc1cccc(NC(=O)C2CCCN(c3nc(C)cc(C)n3)C2)c1 (stereo not given)	none (no result: FAK inh)
CCc1nc(SCC(=O)NCCc2ccccc2)c2oc3ccccc3c2n1	none
O=C(OCC1OC(n2ccc(=O)[nH]c2=O)C(O)C1OC(=O)c1ccccc1)c1ccccc1 (stereo not given)	none (no result: ERa coact pot, ERa SRC1 inh, ERb SRC1 inh)
COc1ccc(N(CC(O)Cn2c3ccccc3c3ccccc32)S(=O)(=O)c2ccccc2)cc1 (stereo not given)	none (no result: ERa coact pot, ERa SRC1 inh, ERb SRC1 inh, CD11b adhes enh, Mac1 fbg inh)
O=C(CSc1n[nH]c(-c2ccccc2O)n1)N1CCCc2ccccc21	none
CC(C)Cn1c(=O)c(C(=O)Nc2ccncc2)c(O)c2ccccc21	ERa SRC1 inh 51[fluorescence artefact?] (no result: FAK inh, CD11b adhes enh, Mac1 fbg inh)
Cc1ccc(O)c(C2=Nc3ccccc3N=C(c3ccco3)C2)c1	ERa coact pot 228[fluorescence artefact?]
Cc1cccc(C(=O)NNC2=C(C(=O)C(F)(F)F)CCC2)c1O	Mac1 fbg inh 96.4
